These results are taken from PubChem BioAssay (NCI).

Some test systems named below: SK-MEL-2 melanoma; EKVX NSCLC; SN12C renal; UO-31 renal; ACHN renal; CAKI-1 renal; A498 renal; CCRF-CEM leukemia; MOLT-4 leukemia; TK-10 renal.
What all share (assay): NCI-60 one-dose screen, 48 h (100 = growth as untreated, 0 = no growth, -100 = all killed)
What all share (conditions): 10 µM unless noted

Molecules are shown by their SMILES. This is part of a sample that, as a whole, favours compounds with a hit. Of some 83,000 tested, about 20% had one in any assay.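 Note: values are percent growth. 100 is the growth of untreated cells, values between 100 and 0 indicate rising inhibition; between -100 and 0 indicates cell death.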 Values without a mark were called inactive. Activity calls are given as the source filed them. Rule for the calls: active = growth percent below 10; inactive = the rest.

Regarding `C[C@@H]1CCCCCCCCC[C@H](O)C(=O)C[C@@H](SC[C@@H](O)C(=O)O)C(=O)O1`, the growth with SK-MEL-2 melanoma was 100%; in the experiment with EKVX NSCLC, 105%; in the experiment with SN12C renal it was 93.6%; with UO-31 renal, 87.2%; in the experiment on ACHN renal, 96.6%; in the experiment with CAKI-1 renal, 102%. For the same compound, the growth was 167% with A498 renal, 59.4% in the experiment on CCRF-CEM leukemia and 70.2% with MOLT-4 leukemia.
For `COC(c1ccccc1)(c1ccccc1)c1ccccc1`, the growth with SK-MEL-2 melanoma is 118%; in the experiment with EKVX NSCLC it was 85.3%; in the experiment with SN12C renal it was 97%; in the experiment on UO-31 renal it was 105%; in the experiment with ACHN renal it was 101%; in the experiment on CAKI-1 renal, 72.1%. Besides, the growth is 104% in the experiment on A498 renal, 131% with CCRF-CEM leukemia and 123% in the experiment with MOLT-4 leukemia.
For `Cc1oc(-c2ccccc2Cl)cc1C(=O)Nc1ccc(S(N)(=O)=O)cc1`, the growth in the experiment on SK-MEL-2 melanoma was 104%; with EKVX NSCLC, 91.9%; with SN12C renal, 98.2%; in the experiment with UO-31 renal, 88.7%; with ACHN renal, 106%; in the experiment on CAKI-1 renal, 93.9%. The results for the growth in the experiment on A498 renal, in the experiment on CCRF-CEM leukemia and in the experiment with MOLT-4 leukemia were 105%, 96.2% and 96.3%, respectively.
`COc1ccc(/C=C(\C#N)c2cc3ccccc3n2C(C)=O)cc1`: the growth in the experiment on SK-MEL-2 melanoma is 83.3%; with EKVX NSCLC it was 78%; with SN12C renal, 91%; in the experiment with UO-31 renal, 88.1%; in the experiment with ACHN renal, 102%; in the experiment on CAKI-1 renal it was 69.1%. The growth with A498 renal was 78.3%; in the experiment with CCRF-CEM leukemia it was 75.6%; in the experiment on MOLT-4 leukemia it was 70%.
Take `Cn1cc(-c2nc(-c3c[nH]c4ncccc34)cs2)c2cc(F)ccc21`: the growth with SK-MEL-2 melanoma was 28.3%; in the experiment with EKVX NSCLC, 14.5%; in the experiment with SN12C renal, 51.3%; in the experiment on UO-31 renal it was 29.4%; in the experiment on ACHN renal, 24.1%; in the experiment with CAKI-1 renal it was 12.8%. In addition, the results for the growth with A498 renal, with CCRF-CEM leukemia and with MOLT-4 leukemia were 42.3%, 25.8% and 23.9%, respectively.
As to `O=S(=O)(NCCNc1cc(-c2cn(-c3ccccc3)nc2-c2cccc(O)c2)ccn1)c1ccccc1`, the growth is 66.3% with SK-MEL-2 melanoma; 73.1% in the experiment on EKVX NSCLC; 63.4% in the experiment with SN12C renal; 37.4% in the experiment with UO-31 renal; 57.8% in the experiment with ACHN renal; 60.8% in the experiment on CAKI-1 renal. Further, the growth with A498 renal is 70.5%; with CCRF-CEM leukemia, 27.6%; in the experiment on MOLT-4 leukemia it was 25.1%.
Consider `CN1CCN(c2ccc3nc(-c4[nH]ncc4Nc4ncnc5c4OCCCN5)[nH]c3c2)CC1`, for which the growth is -56.1% (active) in the experiment with SK-MEL-2 melanoma; -59.6% (active) in the experiment on EKVX NSCLC; -59.5% (active) in the experiment with SN12C renal; -77.3% (active) in the experiment with UO-31 renal; -98.4% (active) with ACHN renal; -86.2% (active) with CAKI-1 renal. Also, the growth with A498 renal is -95.7% (active); in the experiment on CCRF-CEM leukemia, -25.7% (active); with MOLT-4 leukemia, -22.5% (active).
For `N#C/C(=C\c1ccc(-c2ccc(Br)cc2)o1)c1nc(-c2cccs2)cs1`, the growth in the experiment with SK-MEL-2 melanoma is 109%; in the experiment with EKVX NSCLC it was 79.6%; in the experiment with SN12C renal, 94.5%; in the experiment with UO-31 renal it was 82.1%; in the experiment on ACHN renal, 105%; with CAKI-1 renal it was 100%. In addition, the growth is 99% in the experiment with A498 renal and 94.1% in the experiment with CCRF-CEM leukemia.
Take `COC(=O)[C@]12CC[C@@H](C)[C@H](C)[C@@H]1C1=CC[C@@H]3[C@@]4(C)CC(=O)[C@H](OC(=O)c5ccco5)[C@@]5(C)COC(=C45)C[C@@]3(C)[C@]1(C)CC2`: the growth in the experiment on SK-MEL-2 melanoma was 8.78% (active); in the experiment on EKVX NSCLC, 35.6%; in the experiment with SN12C renal, 36%; in the experiment with UO-31 renal, 29.3%; in the experiment on ACHN renal, 25.9%; with CAKI-1 renal, 28.7%. Moreover, the values for the growth in the experiment on A498 renal and in the experiment with MOLT-4 leukemia were 13.1% and 24.4%, respectively.
Take `COc1cc2c(cc1-c1c(C)noc1C)ncc1nc(C3CCC(F)(F)CC3)n([C@@H](C)COC(F)F)c12`: the growth in the experiment with SK-MEL-2 melanoma was 71.4%; in the experiment on EKVX NSCLC it was 43.4%; with SN12C renal it was 58.5%; in the experiment on UO-31 renal, 3.65% (active); in the experiment on ACHN renal, 36.5%; in the experiment on CAKI-1 renal, 24.3%. The values for the growth with A498 renal, in the experiment with CCRF-CEM leukemia and in the experiment on MOLT-4 leukemia were -12.5% (active), 50.8% and 41.4%, respectively.
Turning to `CC(Cc1ccco1)C(=O)NC(N)=O` (stereo not given), the growth in the experiment on SK-MEL-2 melanoma is 106%; in the experiment with EKVX NSCLC it was 98%; in the experiment on SN12C renal, 103%; with UO-31 renal, 91.6%; in the experiment with TK-10 renal, 98.7%; in the experiment with CAKI-1 renal it was 92.1%. The growth was 102% in the experiment with A498 renal and 98.8% in the experiment on MOLT-4 leukemia.
For `Nc1c(Cl)cc(N=Nc2ccccc2)cc1Cl`, the growth is 61.3% in the experiment with SK-MEL-2 melanoma; 69% with EKVX NSCLC; 95.4% in the experiment with SN12C renal; 62.2% in the experiment on UO-31 renal; 12.8% with TK-10 renal; 89.9% with CAKI-1 renal. Moreover, the growth in the experiment with A498 renal was 73.6%; with MOLT-4 leukemia it was 90.3%.
Turning to `C[C@]12CC[C@@H]3c4ccc(O)cc4CC[C@H]3[C@@H]1C[C@H](O)[C@@H]2O`, the growth with SK-MEL-2 melanoma was 104%; with EKVX NSCLC, 67.4%; in the experiment with SN12C renal it was 94.9%; in the experiment with UO-31 renal it was 78.2%; with ACHN renal, 93.7%; in the experiment with CAKI-1 renal it was 90.5%. The growth was 92.6% with A498 renal and 109% in the experiment with MOLT-4 leukemia.
For `C=C1C(=O)O[C@H]2[C@H]1CC/C(COC(=O)N[C@H](Cc1c[nH]c3ccccc13)C(=O)OC)=C\CC[C@@]1(C)O[C@@H]21`, the growth with SK-MEL-2 melanoma was 70.4%; with EKVX NSCLC, 63.6%; with SN12C renal it was 41.7%; with UO-31 renal it was -4.81% (active); in the experiment with TK-10 renal it was 25.8%; in the experiment with A498 renal, 83%. Besides, the growth is 2.23% (active) with CCRF-CEM leukemia and 4.53% (active) in the experiment on MOLT-4 leukemia.
